Molecules are shown by their SMILES. Compounds without any hit were thinned out: in the full panel of roughly 83,000, 20% have a hit.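 Method: cells in 96-well plates; compound added at one concentration; 48 h incubation; percent growth measured; values under 10 scored active.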 Values without a mark were called inactive. Activity calls are given as the source filed them.

The subject of this test is MDA-MB-468 breast. Description: NCI-60 one-dose screen, 48 h (100 = growth as untreated, 0 = no growth, -100 = all killed). The settings on record: 10 µM unless noted.
In the case of `C=C(c1ccc(N(C)C)cc1)c1ccc(N(C)C)cc1`, the growth is -30.9% (active).
Consider `Cc1ccccc1NC(=O)NC(CC(N)=O)c1ccc2c(c1)nc(-c1cccc(Oc3ccc(C(C)(C)C)cc3)c1)n2CCCN1CCCCC1C` (stereo not given), for which the growth is -78.8% (active).
For `CC(=O)N(CCCCCCN(C(C)=O)C(C)=O)C(C)=O`, the growth is 99.2% [100 µM].
For the compound `COc1ccc(Nc2nn3c(-c4ccccc4)cc(-c4ccccc4)nc3c2C(N)=O)c(OC)c1`, the growth was 43.5%.
With `CCCC(CC)(C(=O)Nc1ccc2nc(C)cc(N)c2c1)C(=O)Nc1ccc2nc(C)cc(N)c2c1`, the growth is 87%.
As to `COc1ccc(-c2c(C#N)cnc(N)c2-c2nc3cc(C)c(C)cc3[nH]2)cc1`, the growth was 57.9%.
Take `O=C1/C(=C/c2ccc(O)cc2)COc2ccc(O)cc21`: the growth was 100%.
The figure for `NC(=NCCCC1(c2ccccc2)CCCC1)Nc1ccc(Cl)cc1` is -83.1% (active); for `COc1cc(-c2nn(-c3cccc(NC(=O)CN4CCOCC4)c3)cc2-c2cccnc2)ccc1Cl` it is 74.9%; for `COc1ncc(F)c(OC)n1` it is 98.7%.
The figure for `COc1ccc(C(=O)Nc2ccc3nc(N4CCCCC4)cc(C)c3c2)cc1OC` is 73.6%.
The figure for `CC1OC(O[C@H]2/C=C/C=C/C=C/C=C/C=C/C=C/C=C/[C@H](C)[C@@H](O)[C@@H](C)[C@H](C)OC(=O)CC(O)CC(O)CCC(O)C(O)CC(O)C[C@]3(O)C[C@H](O)C(C(=O)O)C(C2)O3)C(O)[C@H](N)C1O` (stereo not given in full) is 83.3%; for `O=C(c1ccccc1)c1ccc(Oc2ccc([N+](=O)[O-])cc2[N+](=O)[O-])cc1` it is 5.3% (active).
As for `CCOC(=O)/C(C#N)=C(/C)C1CC1`, the growth was 98.3%.
Take `CCN(CC)c1ccc(N=C2C=CC(=O)C=C2NC(C)=O)cc1`: the growth is 98.7%.
Regarding `O=C(NNc1nc2cc(F)ccc2n2c(CN3CC4CNCC4C3)ccc12)c1cnccn1` (stereo not given), the growth was 3.88% (active).
Turning to `O=C1c2c(O)ccc(O)c2C(=O)c2c(NCCNCCO)ccc(NCCNCCO)c21`, the growth was -77.2% (active).
In the case of `C#Cc1cccc(NC(=O)c2ccccc2NC(=O)CCl)c1`, the growth was 76.1% [8.25 µM].
The figure for `Cn1c2ccccc2c2c3[nH]c(=O)[nH]c(=O)c3c3c4ccccc4n(C)c3c21` is 32.4%.
For `O=C(/C=C/C=C/c1csc(Br)n1)NO`, the growth was 99.7%.
Turning to `O=C1C(=O)c2c(ccc3ccccc23)-c2ccccc21`, the growth is -79.9% (active).
With `Nc1nc(Cl)c2[nH]cnc2n1`, the growth is 94.7%.
Turning to `CC1=N/C(=C\c2cccc(Br)c2)C(=O)O1`, the growth was 107%.
For the compound `OC1CCN(CCCOc2c3ccc(Cl)cc3nc3c2oc2ccc(Cl)cc23)CC1`, the growth was 1% (active).
Turning to `O=S(c1ccccc1)c1ccc2nnnn2n1` (stereo not given), the growth is 112%.
For the compound `C[C@@H](NC(=O)c1ncnc(N)c1Cl)c1ncc(C(=O)Nc2cc(C(F)(F)F)c(Cl)cn2)s1`, the growth is 92.6%.
With `COC(=O)CNC(=O)C(=O)c1c(O)c(O)c(C(C)C)c2cc(C)c(-c3c(C)cc4c(C(C)C)c(O)c(O)c(C(=O)C(=O)NCC(=O)OC)c4c3O)c(O)c12`, the growth is 15.8%.
Regarding `CCN1C(=O)N(CC)C2C1NN=c1s/c(=C\c3cccc(F)c3)c(=O)n12` (stereo not given), the growth was -21.8% (active).
As to `Nc1nc(SCc2cccnc2)c2ncn(C3OC(CO)C(O)C3O)c2n1` (stereo not given), the growth was 97.4%.
In the case of `CCC(CC)N1C(=O)/C(=c2\sc3n(c2=O)C2C(NN=3)N(CC)C(=O)N2CC)c2ccccc21` (stereo not given), the growth was 42.8%.
Turning to `CC(=O)C1CCCCC1`, the growth was 102%.
As for `COc1ncc(-c2ccc3nccc(C#CCCCCC(=O)O)c3c2)cc1NS(=O)(=O)c1ccc(F)cc1F`, the growth was -29.4% (active).
Turning to `CCc1cccc(Sc2cc(C(=O)N3Cc4ccc(OCCN(C)C)cc4C3)ccc2O)c1`, the growth was 30.6%.
In the case of `COc1ccccc1-n1c(-c2csc(NC(C)=O)n2)n[nH]c1=S`, the growth is 100%.
The figure for `Cc1cccc2nnc(-c3ccccc3)n12` is 106%.
As to `CC[C@H](Nc1nc(N)nc(C)c1C#N)c1nc2cccc(CN(C)c3ncc(C(=O)NO)cn3)c2c(=O)n1-c1ccccc1`, the growth was -11.3% (active).
The figure for `Cc1ccc(Cl)cc1NC(=O)c1sc2nc3c(cc2c1N)C(=O)CCC3` is 8.44% (active); for `CC[C@]1(O)CC2CN(CCc3c([nH]c4ccccc34)[C@@](C(=O)OC)(c3cc4c(cc3OC)N(C)[C@H]3[C@@](O)(C(=O)OC)[C@H](OC(C)=O)[C@]5(CC)C=CCN6CC[C@]43[C@@H]65)C2)C1` (stereo not given in full) it is 16.1%.
The figure for `C=C(C)[C@@H]1CC[C@]2(C(=O)NCC(=O)O)CC[C@]3(C)[C@H](CC[C@@H]4[C@@]5(C)Cc6c([nH]c7ccccc67)C(C)(C)[C@@H]5CC[C@]43C)[C@@H]12` is 118%; for `CCCCCCCCCCCC(c1ccccc1)[N+](C)(C)C` (stereo not given) it is -45.6% (active).

The values are drawn from PubChem BioAssay (NCI).
